# In PubChem BioAssay (NCI):
# This is part of a sample that, as a whole, favours compounds with a hit. Of some 83,000 tested, about 20% had one in any assay.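 Note: values are percent growth. 100 is the growth of untreated cells, values between 100 and 0 indicate rising inhibition; between -100 and 0 indicates cell death.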 A number with no mark means an inactive call. The source made the active and inactive calls. How the source made its calls: active means growth percent below 10; inactive means the rest.
# What was measured:
# Assay in all cases: NCI-60 one-dose screen, 48 h (100 = growth as untreated, 0 = no growth, -100 = all killed)
# NCI-H23 lung = conditions: 10 µM unless noted
# NCI-H226 lung = conditions: 10 µM unless noted
# NCI-H322M lung = conditions: 10 µM unless noted
# HOP-62 NSCLC = conditions: 10 µM unless noted
# HOP-92 NSCLC = conditions: 10 µM unless noted
# NCI-H522 lung = conditions: 10 µM unless noted
# A549/ATCC NSCLC = conditions: 10 µM unless noted
# 786-0 renal = conditions: 10 µM unless noted
# COLO 205 colon = conditions: 10 µM unless noted
# DU-145 prostate = conditions: 10 µM unless noted
# K-562 leukemia = conditions: 10 µM unless noted
# MALME-3M melanoma = conditions: 10 µM unless noted
# MDA-MB-231 breast = conditions: 10 µM unless noted
# RXF 393 renal = conditions: 10 µM unless noted
# SF-268 CNS = conditions: 10 µM unless noted
# SF-295 CNS = conditions: 10 µM unless noted
# SF-539 CNS = conditions: 10 µM unless noted
# UACC-257 melanoma = conditions: 10 µM
# M14 melanoma = conditions: 10 µM unless noted
Structure (SMILES),growth (NCI-H23 lung),growth (NCI-H226 lung),growth (NCI-H322M lung) [%],growth (HOP-62 NSCLC),growth (HOP-92 NSCLC),growth (NCI-H522 lung) [%],growth (A549/ATCC NSCLC),growth (786-0 renal),growth (COLO 205 colon) [%],growth (DU-145 prostate) [%],growth (K-562 leukemia) [%],growth (MALME-3M melanoma),growth (MDA-MB-231 breast),growth (RXF 393 renal),growth (SF-268 CNS) [%],growth (SF-295 CNS),growth (SF-539 CNS),growth (UACC-257 melanoma),growth (M14 melanoma) [%]
Cc1cccc(-n2c(C)nc3ccc(NC(=O)NCCCl)cc3c2=O)c1,86.8%,95.3%,105,96%,86%,98.9,101%,93.5%,104,104,112,115%,111%,102%,95.1,99.6%,99%,97.2%,98.7
Nc1c(C(=O)Nc2cccc(C(F)(F)F)c2)sc2nc3c(cc12)CCCCCC3,8.82% (active),5.69% (active),10.6,-1.22% (active),-14.2% (active),36.2,-45.2% (active),-71.7% (active),48.5,20.8,17,-20.6% (active),-12.9% (active),-49.1% (active),12.7,2.51% (active),-86.9% (active),7.85% (active),47.1
O=C(CN1CCN(c2cc3c(cc2F)c(=O)c(C(=O)O)cn3C2CC2)CC1)Nc1ccc(C(=O)/C=C/c2ccc(Cl)cc2)cc1,105%,92.5%,111,107%,95.8%,47.7,97.6%,88.9%,112,120,104,100%,115%,94.1%,121,82.1%,99.5%,103%,96.3
